# Measured values as given in PubChem BioAssay (NCATS).
# Records with an inconclusive call do not appear. Entries that show only a call come without a potency. Calls of active or inactive are those of the source. Unless noted, calls come from the whole dose curve; as a rule, active = well fitted curve in the direction sought with a large enough effect; inconclusive = small, poorly fitted or top-dose-only effect, or another doubt; inactive = no such curve, though single readings can be large; an effect the other way counts as inactive or inconclusive.
# Assays:
# [1] = Validation of Assay for Modulators of Lamin A Splicing (AID 1459; active = well fitted curve in the direction sought with a large enough effect in the signal ratio; the % refers to the signal ratio;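 note: cells exposed to compound for two days before reading; ratio rise marks activators and ratio drop marks inhibitors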)
# Outline: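 Dual-reporter HeLa S3 line (lamin A-EGFP minigene, DsRed2) treated with compounds 48 hrs, 0.5% DMSO final. Endpoint: EGFP/DsRed2 total intensity ratio from laser-scanning microplate cytometry.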
# [2] = target: DNA repair nuclease/redox regulator APEX1 (Homo sapiens) (UniProt P27695); test: qHTS Validation Assay for Inhibitors of the Human Apurinic/apyrimidinic Endonuclease 1 (APE1) (AID 1705;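 note: TAMRA fluorescence gain over two minutes as APE1 cuts a quenched THF abasic duplex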)
# Sequence of DNA repair nuclease/redox regulator APEX1 (Homo sapiens) (P27695 whole entry, looked up): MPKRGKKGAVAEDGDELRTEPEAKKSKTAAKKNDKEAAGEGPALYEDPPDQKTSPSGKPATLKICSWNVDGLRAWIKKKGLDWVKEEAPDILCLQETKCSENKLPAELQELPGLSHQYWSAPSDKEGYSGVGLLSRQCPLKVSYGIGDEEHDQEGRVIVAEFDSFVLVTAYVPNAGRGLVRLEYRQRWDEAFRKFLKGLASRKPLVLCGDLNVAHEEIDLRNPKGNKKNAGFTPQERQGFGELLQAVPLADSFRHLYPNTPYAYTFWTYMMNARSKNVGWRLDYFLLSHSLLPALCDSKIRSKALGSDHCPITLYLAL
# Outline: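 Substrate: 50 nM final fluorophore/quencher THF-abasic duplex. Enzyme preincubated with compounds 15 min, RT. Progress derived from fluorescence difference, third minus first kinetic read.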
# [3] = Counterscreen for APE1 Inhibitors: Fluorescent Dye Displacement Validation Assay (AID 1707)
# Outline: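 Thiazole Orange (250 nM) bound to 50 nM TAMRA-labelled dsDNA with tetrahydrofuran abasic site; displacement by DNA-binding compounds lowers fluorescence. Buffer 50 mM Tris-HCl pH 7.5, 50 mM NaCl, 2 mM MgCl2, 0.01% Tween-20; endpoint read at 480/540 nm.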
# [4] = target: Endonuclease 4 (Escherichia coli (strain K12)) (UniProt P0A6C1); test: Counterscreen for APE1 Inhibitors: qHTS Validation Assay for Inhibitors of Endonuclease IV (AID 1708)
# Outline: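 qHTS concentration-response format; LOPAC1280 tested under APE1-screen conditions. 2 nM enzyme, 15 min compound preincubation at RT, then 50 nM TAMRA/BHQ-2 abasic substrate; kinetic fluorescence read, three reads at 60 s intervals.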
# [5] = qHTS for differential inhibitors of proliferation of Plasmodium falciparum line GB4 (AID 1816); conditions: Potency: Plasmodium falciparum GB4 proliferation inhibition;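 note: parasite growth measured after 72 h incubation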; note: potency is the fitted concentration of half-maximal effect
# [6] = qHTS for differential inhibitors of proliferation of Plasmodium falciparum line 3D7 (AID 1876); note: potency is the fitted concentration of half-maximal effect
# [7] = qHTS for differential inhibitors of proliferation of Plasmodium falciparum line D10 (AID 1877);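 note: parasites grown with compound for 72 h before DNA staining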; note: potency is the fitted concentration of half-maximal effect
# [8] = qHTS for differential inhibitors of proliferation of Plasmodium falciparum line Dd2 (AID 1882); conditions: Potency: Plasmodium falciparum Dd2 proliferation inhibition; note: nearly all actives have a fitted effect of over 65% in size; note: potency is the fitted concentration of half-maximal effect
# Outline: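 Dd2-infected erythrocytes (0.3% parasitemia, 2.5% hematocrit final) incubated with compound 72 h at 37 C, 5% CO2; lysed with saponin/Triton buffer containing SYBR Green I, incubated overnight in the dark, then read by fluorescence (485/535 nm). Normalized to 0.29 uM artemisinin and DMSO.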
# [9] = qHTS for differential inhibitors of proliferation of Plasmodium falciparum line HB3 (AID 1886); conditions: Potency: Plasmodium falciparum HB3 proliferation inhibition;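 note: parasites grown with compound for 72 h before SYBR Green readout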; note: potency is the fitted concentration of half-maximal effect
# [10] = qHTS Assay for Modulators of Human Peripheral Myelin Protein 22 (PMP22) Expression/Activity (AID 1967; active = well fitted curve in the direction sought with a large enough effect in the signal ratio; the % refers to the signal ratio)
# Outline: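 Engineered MSC80 cells, Pmp22-promoter green and EF-alpha red luciferase reporters; 24h compound treatment at 37 °C. Concentration-response fits on green, red and ratio signals, each overlap-corrected, with %Activity normalized to untreated wells.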
# [11] = target: Ferritin light chain (Equus caballus) (UniProt P02791); test: qHTS Validation Assay for Identification of Novel General Anesthetics (AID 2323)
# Sequence of Ferritin light chain (Equus caballus) (P02791 2-175 limits assumed): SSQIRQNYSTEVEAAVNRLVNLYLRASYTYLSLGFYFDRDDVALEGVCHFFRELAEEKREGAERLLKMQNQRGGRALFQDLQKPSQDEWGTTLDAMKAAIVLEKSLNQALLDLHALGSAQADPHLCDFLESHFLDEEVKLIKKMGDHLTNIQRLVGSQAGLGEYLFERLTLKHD
# Outline: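 Normalized fluorescence response, scaled between free 1-AMA and 1-AMA/apoferritin complex, fitted to a four-parameter Hill equation for concentration-effect values. Binding mix: 10 uM horse-spleen apoferritin, 50% saturated 1-AMA in PBS; read 380/535 nm after 10 min.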
# [12] = target: ATP-dependent DNA helicase Q1 (Homo sapiens) (UniProt P46063); test: qHTS Validation Assay for Inhibitors of RecQ-Like Dna Helicase 1 (RECQ1) (AID 2353)
# Sequence of ATP-dependent DNA helicase Q1 (Homo sapiens) (P46063 whole entry, looked up): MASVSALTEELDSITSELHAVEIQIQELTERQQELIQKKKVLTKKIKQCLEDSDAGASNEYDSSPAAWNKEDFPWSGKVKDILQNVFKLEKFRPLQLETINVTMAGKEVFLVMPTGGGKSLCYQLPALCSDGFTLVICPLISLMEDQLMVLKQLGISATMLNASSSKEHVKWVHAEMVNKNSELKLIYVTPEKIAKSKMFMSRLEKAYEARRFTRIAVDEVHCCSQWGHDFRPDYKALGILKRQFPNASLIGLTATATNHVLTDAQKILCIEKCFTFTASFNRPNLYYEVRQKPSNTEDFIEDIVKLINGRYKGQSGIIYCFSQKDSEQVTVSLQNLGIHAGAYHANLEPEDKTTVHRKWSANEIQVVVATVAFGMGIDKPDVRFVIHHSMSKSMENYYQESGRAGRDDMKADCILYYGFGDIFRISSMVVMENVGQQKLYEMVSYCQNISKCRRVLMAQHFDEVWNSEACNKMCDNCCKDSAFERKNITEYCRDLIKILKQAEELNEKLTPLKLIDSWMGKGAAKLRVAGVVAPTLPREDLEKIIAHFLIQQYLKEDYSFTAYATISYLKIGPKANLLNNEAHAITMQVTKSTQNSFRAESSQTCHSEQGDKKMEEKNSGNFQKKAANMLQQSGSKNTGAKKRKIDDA
# Outline: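 50 nM RECQ1T1 preincubated 15 min with compound in Tris pH 8.0 buffer with MgCl2, DTT, Tween-20 and 2.5 ug/ml poly(dI-dC); started with 200 nM TAMRA/BHQ-2 forked duplex and 2 mM ATP. Unwinding read as fluorescence (525/598 nm), two reads 2 h apart.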
# [13] = Cytometric Cell-Based qHTS for Inhibitors of the mTORC1 Signaling Pathway in MEF (Tsc2-/-, p53-/-) Cells (AID 2660);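 note: percent of cells above a phospho-rpS6 to PI ratio cutoff in each well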
# Outline: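 Tsc2-/-, p53-/- MEFs (empty vector) exposed to compound 24 h at 37 C, fixed, stained with Alexa-488 anti-phospho-rpS6 Ser235/236 and propidium iodide. Acumen laser scanning; phospho-S6/PI ratio thresholded against 7.5 nM rapamycin, reported as % positive cells.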
# [14] = High Content Imaging Cell-Based qHTS for Inhibitors of the mTORC1 Signaling Pathway in MEF (Tsc2-/-, p53-/-) Cells (AID 2666);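 note: percent of cells scored positive for phospho-rpS6 Ser235/236 immunostaining by imaging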
# Outline: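 Cells were plated, dosed with compound after 24 hrs, and incubated another 24 hrs at 37 degree Celsius. Fixed cells were immunostained for phospho-rpS6 Ser235/236 and counterstained, and the normalized signal was scored as % active cells against rapamycin and DMSO controls.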
# [15] = qHTS Assay for Lipid Storage Modulators (AID 1519; calls by dose curve); conditions: Drosophila S3 cells, BODIPY lipid droplet/cell ratio, laser cytometry, cells loaded with oleic acid; for activity change, negative = inhibition: at 57.5 µM (top of the series)
# Outline: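 Cells seeded at 5,000 per well were treated with compounds over a concentration series and loaded with oleic acid (400 uM, as added). Lipid droplet fluorescence (488 nm excitation, 500-530 nm channel) was read by laser-scanning cytometry and normalized to 20 uM Triacsin C.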
# [16] = target: RecQ-like DNA helicase BLM (Homo sapiens) (UniProt P54132); test: qHTS Validation Assay for Inhibitors of Bloom's syndrome helicase (BLM) (AID 2364)
# Sequence of RecQ-like DNA helicase BLM (Homo sapiens) (P54132 whole entry, looked up): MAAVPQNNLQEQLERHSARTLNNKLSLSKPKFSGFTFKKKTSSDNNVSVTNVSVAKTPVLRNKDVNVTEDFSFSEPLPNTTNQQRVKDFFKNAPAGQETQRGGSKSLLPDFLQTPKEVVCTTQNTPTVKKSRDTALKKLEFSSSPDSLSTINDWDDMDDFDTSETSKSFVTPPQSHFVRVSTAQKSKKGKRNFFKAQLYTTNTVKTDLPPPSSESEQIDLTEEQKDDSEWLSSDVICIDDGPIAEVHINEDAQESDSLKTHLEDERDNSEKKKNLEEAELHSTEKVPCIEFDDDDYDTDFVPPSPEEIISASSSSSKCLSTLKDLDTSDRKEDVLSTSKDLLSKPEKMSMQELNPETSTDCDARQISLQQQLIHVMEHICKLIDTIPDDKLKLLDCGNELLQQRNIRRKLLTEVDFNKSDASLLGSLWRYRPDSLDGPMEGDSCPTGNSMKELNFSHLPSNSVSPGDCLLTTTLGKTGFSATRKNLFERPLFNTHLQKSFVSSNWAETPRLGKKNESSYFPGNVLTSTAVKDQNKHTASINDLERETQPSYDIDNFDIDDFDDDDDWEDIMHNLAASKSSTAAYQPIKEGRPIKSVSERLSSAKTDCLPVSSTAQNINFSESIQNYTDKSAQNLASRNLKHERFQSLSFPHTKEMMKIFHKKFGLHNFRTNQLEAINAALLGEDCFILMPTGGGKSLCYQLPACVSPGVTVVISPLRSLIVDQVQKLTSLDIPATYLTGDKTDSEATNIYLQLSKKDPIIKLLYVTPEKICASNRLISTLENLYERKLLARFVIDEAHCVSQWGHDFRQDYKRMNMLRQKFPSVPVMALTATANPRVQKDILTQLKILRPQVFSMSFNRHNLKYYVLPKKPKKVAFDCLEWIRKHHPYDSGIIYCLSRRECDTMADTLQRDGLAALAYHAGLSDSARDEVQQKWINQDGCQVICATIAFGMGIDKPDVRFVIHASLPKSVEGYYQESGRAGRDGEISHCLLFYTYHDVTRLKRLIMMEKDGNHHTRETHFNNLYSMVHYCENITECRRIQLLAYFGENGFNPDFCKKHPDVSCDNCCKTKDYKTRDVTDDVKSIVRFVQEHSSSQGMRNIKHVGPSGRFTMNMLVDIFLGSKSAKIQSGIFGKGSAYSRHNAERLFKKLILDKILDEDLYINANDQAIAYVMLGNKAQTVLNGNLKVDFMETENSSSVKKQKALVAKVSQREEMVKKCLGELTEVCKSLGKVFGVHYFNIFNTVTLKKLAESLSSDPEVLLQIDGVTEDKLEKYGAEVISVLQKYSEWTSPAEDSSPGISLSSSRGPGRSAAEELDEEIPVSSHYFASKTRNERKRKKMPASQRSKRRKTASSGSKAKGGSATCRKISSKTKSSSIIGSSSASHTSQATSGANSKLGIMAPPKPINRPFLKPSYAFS
# Outline: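 Forked 20-bp duplex substrate (200 nM, TAMRA/BHQ-2) plus 2 mM ATP added after 15 min compound preincubation with 50 nM enzyme, pH 8.0, poly(dI-dC) 2.5 ug/ml. Strand separation followed by fluorescence (525/598 nm) over 2 h, normalized to enzyme-free and DMSO controls.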
# [17] = qHTS for differential inhibitors of proliferation of Plasmodium falciparum line 7G8 (AID 1815);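 note: parasite growth measured after three days of incubation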; note: potency is the fitted concentration of half-maximal effect
# [18] = qHTS for differential inhibitors of proliferation of Plasmodium falciparum line W2 (AID 1883); conditions: Potency: Plasmodium falciparum W2 proliferation inhibition;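 note: parasites grown with compound for 72 h before lysis and staining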; note: potency is the fitted concentration of half-maximal effect
# [19] = measured here: cell count channel max response
# [20] = measured here: lipid channel max response
Compound,outcome [1],Potency [2],Potency [3],Potency [4],Potency [5],Potency [6],Potency [7],Potency [8],Potency [9],outcome [10],Potency [11],Potency [12],outcome [13],Potency [14],"activity change, negative = inhibition [15]","max response [15, 19]","max response [15, 20]",Potency [16],Potency [17],Potency [18]
c1ccc(-c2ccccn2)nc1,inactive,inactive,inactive,inactive,inactive,inactive,inactive,inactive,inactive,inactive,inactive,inactive,inactive,inactive,–,–,–,–,–,–
CN1[C@@H](CC(=O)c2ccccc2)CCC[C@H]1C[C@H](O)c1ccccc1,inactive,inactive,inactive,–,–,–,–,–,–,inactive,inactive,inactive,inactive,–,-1.25% (inactive),24.6%,23.7%,inactive,–,–
CN[C@H](CC(C)C)C(=O)N[C@H]1C(=O)N[C@@H](CC(N)=O)C(=O)N[C@H]2C(=O)N[C@H]3C(=O)N[C@H](C(=O)N[C@H](C(=O)O)c4cc(O)cc(O)c4-c4cc3ccc4O)[C@H](O)c3ccc(c(Cl)c3)Oc3cc2cc(c3O[C@@H]2O[C@H](CO)[C@@H](O)[C@H](O)[C@H]2O[C@H]2C[C@](C)(N)[C@H](O)[C@H](C)O2)Oc2ccc(cc2Cl)[C@H]1O,inactive,inactive,inactive,–,inactive,inactive,inactive,inactive,inactive,inactive,inactive,inactive,–,–,–,–,–,inactive,inactive,inactive
O=C(O)/C=C/C(O)c1ccc(Cl)cc1 (configuration not stated),inactive,–,inactive,inactive,inactive,inactive,inactive,inactive,inactive,–,inactive,inactive,inactive,inactive,–,–,–,–,inactive,inactive
CC(=O)N[C@H](C(=O)O)C(C)(C)SN=O,inactive,inactive,inactive,inactive,inactive,inactive,inactive,inactive,inactive,inactive,inactive,inactive,inactive,inactive,–,–,–,inactive,inactive,inactive
Clc1ccc(N2CCN(Cc3c[nH]c4ncccc34)CC2)cc1,inactive,inactive,inactive,inactive,–,–,–,inactive,–,–,inactive,inactive,inactive,–,–,–,–,inactive,–,–
COc1cccc(C(=O)NCCN2CCN(c3ccc(Cl)cc3)CC2)c1,inactive,inactive,inactive,–,inactive,–,–,inactive,inactive,–,inactive,inactive,inactive,inactive,-1.54% (inactive),-16.3%,-18.1%,inactive,–,14.1 µM (active)
CNCC[C@H](Oc1ccc(C(F)(F)F)cc1)c1ccccc1,inactive,–,inactive,inactive,–,–,–,–,–,–,–,inactive,–,inactive,–,–,–,–,–,–
Cc1ccc(C(=O)O[C@H](C(=O)O)[C@@H](OC(=O)c2ccc(C)cc2)C(=O)O)cc1 (tested in a mixture with another compound),inactive,–,inactive,inactive,inactive,inactive,inactive,inactive,inactive,inactive,inactive,inactive,inactive,inactive,-0.359% (inactive),35.2%,38.6%,–,inactive,inactive
O=C(O)CC[C@@H](C(=O)O)N1C(=O)c2ccccc2C1=O,inactive,inactive,inactive,–,inactive,inactive,inactive,inactive,inactive,–,inactive,inactive,inactive,inactive,–,–,–,inactive,inactive,inactive
O=C(O)c1cc([N+](=O)[O-])ccc1NCCCc1ccccc1,inactive,inactive,inactive,–,inactive,inactive,–,inactive,–,–,–,inactive,inactive,inactive,0.312% (inactive),-11.5%,-12.2%,–,–,–
CN1CCc2cc(NC(=O)Nc3cccnc3)ccc21,inactive,inactive,inactive,–,–,inactive,inactive,inactive,–,–,inactive,inactive,inactive,inactive,0.252% (inactive),32.8%,37.5%,–,–,–
NO,inactive,–,inactive,inactive,–,–,–,inactive,–,inactive,inactive,inactive,inactive,inactive,–,–,–,inactive,–,–
C[C@@H](NC(=O)/C(C#N)=C/c1ccc(O)c(O)c1)c1ccccc1,inactive,inactive,inactive,inactive,10 µM (active),–,12.6 µM (active),–,11.2 µM (active),–,–,inactive,inactive,inactive,–,–,–,–,11.2 µM (active),11.2 µM (active)
Cc1cc(NC(=O)Nc2ccc3c(ccn3C)c2)sn1,inactive,inactive,inactive,–,–,–,–,inactive,12.6 µM (active),–,inactive,inactive,inactive,inactive,–,–,–,–,7.94 µM (active),7.94 µM (active)
O=C(Nc1ccccc1)c1cc([N+](=O)[O-])ccc1Cl,inactive,inactive,inactive,inactive,11.2 µM (active),11.2 µM (active),11.2 µM (active),inactive,10 µM (active),–,–,inactive,inactive,inactive,–,–,–,inactive,8.91 µM (active),12.6 µM (active)
Fc1ccc(C(OCCCc2cnc[nH]2)c2ccc(F)cc2)cc1,inactive,inactive,inactive,inactive,1.26 µM (active),1.26 µM (active),5.01 µM (active),8.91 µM (active),2.51 µM (active),–,–,inactive,inactive,inactive,–,–,–,–,1.58 µM (active),0.794 µM (active)
N#C/C(=C\c1ccc(O)c(O)c1)C(=O)NCc1ccccc1,inactive,inactive,inactive,inactive,11.2 µM (active),10 µM (active),17.8 µM (active),–,11.2 µM (active),–,–,inactive,inactive,inactive,–,–,–,–,12.6 µM (active),11.2 µM (active)
